Results filed as inconclusive are left out. The source made the active and inactive calls. Unless noted, the call rests on the fitted dose curve; in most records, active means well fitted curve in the direction sought with a large enough effect in the repeat runs; inconclusive means weak or mixed curves; inactive means no such curve, though single readings can be large; an effect the other way counts as inactive or inconclusive.
What was measured:
[1] = qHTS assay to identify small molecule antagonists of the estrogen related receptor (ERR) signaling pathway from Tox21 library - cell viability counter screen (AID 1224834); further: nearly all actives have a fitted effect of over 30% in size
Method in brief: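 Compounds in DMSO were pinned onto ERR cells that had been incubated for 6 h, and the plates were held at 37 C for 17.5 h. CellTiter-Fluor reagent was then added and fluorescence was measured after 30 min.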

[2] = molecular target: Luciferin 4-monooxygenase (Photinus pyralis) (UniProt P08659); assay: qHTS assay to identify small molecule inhibitors of firefly luciferase (AID 1224835); further: nearly all actives have a fitted effect of over 25% in size
Method in brief: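 Quantitative HTS format; KM concentrations of both substrates. Purified P. pyralis FLuc activity quantified from luminescence images.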

[3] = qHTS assay to identify small molecule agonists of the constitutive androstane receptor (CAR) signaling pathway - cell viability counter screen (AID 1224836); further: nearly all actives have a fitted effect of over 45% in size
Method in brief: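 Double-stable HepG2 hepatoma cells (hCAR plus CYP2B6-2.2kb) are treated for 23 h at 37 C with test compounds in 15-point concentration series. PK11195 at 0.75 uM final is co-added. Cell viability is quantified by CellTiter-Fluor.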

[4] = qHTS assay to identify small molecule antagonists of the constitutive androstane receptor (CAR) signaling pathway - cell viability counter screen (AID 1224837); further: nearly all actives have a fitted effect of over 45% in size
Method in brief: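 Cells are seeded, rested 4 hr at 37 C/5% CO2, dosed with compound (15-point series) and 50 nM CITCO, incubated a further 23 hr, and then CellTiter-Fluor reagent is added before fluorescence is read. The line is HepG2 with stable hCAR and CYP2B6-2.2kb.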

[5] = molecular target: Nuclear receptor subfamily 1 group I member 3 (Homo sapiens) (UniProt Q14994); assay: qHTS assay to identify small molecule antagonists of the constitutive androstane receptor (CAR) signaling pathway (AID 1224838);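 further: HepG2 cells stably expressing hCAR with CYP2B6 luciferase reporter stimulated by CITCO; nearly all actives have a fitted effect of over 40% in size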
Method in brief: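 Luminescence from a CYP2B6-2.2kb promoter reporter in hCAR-expressing HepG2 cells reflects CAR signaling. Cells received compounds at 15 concentrations and 50 nM CITCO (final), then incubated 24 h at 37 C/5% CO2.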

[6] = molecular target: Nuclear receptor subfamily 1 group I member 3 (Homo sapiens) (UniProt Q14994); assay: qHTS assay to identify small molecule agonists of the constitutive androstane receptor (CAR) signaling pathway (AID 1224839);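 further: HepG2 cells stably carrying human CAR and a CYP2B6 luciferase reporter; nearly all actives have a fitted effect of over 15% in size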
Method in brief: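 Readout: firefly luciferase luminescence via ONE-Glo. System: HepG2 double-stable for hCAR and CYP2B6-2.2kb. Conditions: 15-point compound titration, PK11195 at 0.75 uM final, 24 h incubation.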

[7] = qHTS assay to identify small molecule antagonists of the estrogen related receptor signaling pathway with the pleiotropic PPARgamma coactivator (PGC) from Tox21 10K library - cell viability counter screen (AID 1224840; active means well fitted cell-killing curve with a large enough effect in the repeat runs, not every such curve was filed as active; further: nearly all actives have a fitted effect of over 40% in size)
Method in brief: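 Cell viability is measured by CellTiter-Fluor fluorescence in PGC/ERR cells that receive compounds after a 6-hour attachment period and are then incubated 17.5 hours at 37 C.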

[8] = qHTS assay to identify small molecule antagonists of the estrogen related receptor signaling pathway with the pleiotropic PPARgamma coactivator (PGC) from Tox21 10K library (AID 1224841; call rule not given here; further: actives are mostly falling curves and most rising ones were filed inactive; nearly all actives have a fitted effect of over 50% in size)
Method in brief: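 Cells stably carrying the PGC/ERR reporter, seeded at 2,000 per well, received pin-transferred compounds 6 h post-plating. Exposure lasted 18 h at 37 C. Signal: One-Glo luminescence.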

[9] = qHTS assay to identify small molecule agonists of the estrogen related receptor signaling pathway with the pleiotropic PPARgamma coactivator (PGC) from Tox21 10K library (AID 1224842); further: nearly all actives have a fitted effect of over 15% in size
Method in brief: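 PGC/ERR reporter cells (NTP line) were seeded 2,000 per well, rested 6 h at 37 C/5% CO2, then pin-dosed with compounds in DMSO for 18 h at 37 C; luciferase read by One-Glo luminescence after 30 min at room temperature.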

[10] = molecular target: Thyrotropin receptor (Homo sapiens) (UniProt P16473); assay: qHTS assay to identify small molecule agonists of the thyroid stimulating hormone receptor (TSHR) signaling pathway (AID 1224843; calls by dose curve; further: nearly all actives have a fitted effect of over 45% in size)
Method in brief: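 Using 15 concentrations per compound in triplicate, cAMP production was monitored in TSHR-HEK293 cells after 30 min compound incubation at RT; HTRF reagents followed, with fluorescence intensity recorded after 1 h.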

[11] = qHTS assay to identify small molecule agonists of the hypoxia (HIF-1) signaling pathway - cell viability counter screen (AID 1224844; calls by dose curve; further: nearly all actives have a fitted effect of over 50% in size)
Method in brief: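 Viability counter screen: HRE-bla ME-180 cells plated 5 hrs before compound addition, treated 17 hrs at 37C and 5% CO2, then CellTiter-Glo added after the FRET reporter read; luminescence after 30 min.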

[12] = qHTS assay to identify small molecule agonists of H2AX (AID 1224845; active means well fitted activation curve with a large enough effect in the signal ratio in the repeat runs, not every such curve was filed as active; the % refers to the signal ratio)
Method in brief: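 Wild-type CHO-K1 cells plated overnight, then exposed 3 hr at 37C to compounds at 15 concentrations (0.76% DMSO). Lysed, then HTRF anti-pH2AX(S139)-cryptate/anti-H2AX-d2 detection after 24 hr at room temperature; emissions 665 and 620 nm.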

[13] = qHTS assay to identify small molecule agonists of the hypoxia (HIF-1) signaling pathway (AID 1224846; active means well fitted activation curve with a large enough effect in the signal ratio in the repeat runs, not every such curve was filed as active; the % refers to the signal ratio)
Method in brief: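 Agonist mode reporter screen. ME-180 cells stably expressing bla under HRE control received test compounds in DMSO for 17 hrs (37C, 5% CO2), and beta-lactamase activity was then detected with the CCF4-AM FRET substrate.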

[14] = qHTS assay to identify small molecule agonists of H2AX - cell viability counter screen (AID 1224847; calls by dose curve; further: top concentration of the series differs between compounds; nearly all actives have a fitted effect of over 30% in size)
Method in brief: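 For this counter screen, overnight-attached CHO-K1 cells received test compounds (15 concentrations, 0.76% DMSO final); 3 hr later at 37C, CellTiter-Glo reagent was added and luminescence recorded after 30 min at room temperature.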

[15] = qHTS assay to identify small molecule antagonists of the estrogen related receptor (ERR) signaling pathway from Tox21 library (AID 1224848); further: nearly all actives have a fitted effect of over 50% in size
Method in brief: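 Tox21 10K compounds in DMSO tested for ERR pathway antagonism in NTP's ERR cell line; 18 h, 37 C exposure; ONE-Glo luminescence.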

[16] = qHTS RealTime-Glo MT Cell Viability Assay in HepG2 cells - 24 hour (AID 1224867); further: nearly all actives have a fitted effect of over 50% in size
Method in brief: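 HepG2 suspension premixed with RealTime-Glo reagents is plated at 600 cells per well and left 5 h at 37 C/5% CO2. Compounds in DMSO then go in, and bioluminescence reflecting viable cell number is recorded over 40 h.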

[17] = qHTS RealTime-Glo MT Cell Viability Assay in HEK293 cells - 32 hour (AID 1224868)
Method in brief: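 Reads taken at 0, 8, 16, 24, 32 and 40 h from the same wells. HEK293 cells (600/well) carried RealTime-Glo reagents from seeding, with compound added after a 5 h settle at 37 C.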

[18] = A CellTox Green Cytotoxicity Assay to monitor cytotoxicity in HEK293 cells - 0 hour (AID 1224869); further: nearly all actives have a fitted effect of over 50% in size
Method in brief: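 Dead-cell fluorescence measured kinetically: asymmetric cyanine dye, HEK293, 600 cells/well, 5 h settle, 23 nL cpd/DMSO, 37 C, reads 0–40 h every 8 h.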

[19] = qHTS assay to identify small molecule agonists of the estrogen related receptor signaling pathway with the pleiotropic PPARgamma coactivator (PGC) (AID 1224823)
Method in brief: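 In this quantitative high-throughput screen, an 18 h, 37 C treatment of PGC/ERR cells with compounds in DMSO preceded a One-Glo luminescence read taken after 30 min at room temperature.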

[20] = qHTS assay to identify small molecule agonists of the estrogen related receptor (ERR) signaling pathway from Tox21 library (AID 1224849; calls by dose curve; further: nearly all actives have a fitted effect of over 15% in size); conditions: ERR reporter cell line, ONE-Glo luciferase, 18 h; at 92.4 µM (top of the series) unless noted
Method in brief: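 Quantitative HTS in agonist format: NTP ERR cell line, compounds transferred in DMSO after 6 h plating, 18 h incubation at 37 C, ONE-Glo luminescence endpoint.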
On the % scale 0 is the no-effect control and ±100 the full control effect.

Luciferin 4-monooxygenase (Photinus pyralis), sequence (P08659 whole entry, looked up): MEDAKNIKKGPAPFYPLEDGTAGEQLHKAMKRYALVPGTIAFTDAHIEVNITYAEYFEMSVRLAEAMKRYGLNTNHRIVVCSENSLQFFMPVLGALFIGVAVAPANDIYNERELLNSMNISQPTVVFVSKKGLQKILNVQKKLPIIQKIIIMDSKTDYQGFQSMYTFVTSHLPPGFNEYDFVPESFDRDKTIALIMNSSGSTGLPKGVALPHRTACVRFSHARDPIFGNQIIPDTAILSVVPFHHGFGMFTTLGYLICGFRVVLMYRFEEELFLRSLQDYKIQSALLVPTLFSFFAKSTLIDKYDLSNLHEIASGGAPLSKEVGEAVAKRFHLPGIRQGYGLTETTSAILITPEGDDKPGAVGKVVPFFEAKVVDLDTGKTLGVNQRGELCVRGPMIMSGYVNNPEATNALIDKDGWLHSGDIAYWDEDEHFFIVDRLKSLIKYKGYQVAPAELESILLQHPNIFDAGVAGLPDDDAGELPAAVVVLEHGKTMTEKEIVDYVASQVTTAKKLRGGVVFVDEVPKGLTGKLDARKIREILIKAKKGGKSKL
Nuclear receptor subfamily 1 group I member 3 (Homo sapiens), sequence (Q14994 whole entry, looked up): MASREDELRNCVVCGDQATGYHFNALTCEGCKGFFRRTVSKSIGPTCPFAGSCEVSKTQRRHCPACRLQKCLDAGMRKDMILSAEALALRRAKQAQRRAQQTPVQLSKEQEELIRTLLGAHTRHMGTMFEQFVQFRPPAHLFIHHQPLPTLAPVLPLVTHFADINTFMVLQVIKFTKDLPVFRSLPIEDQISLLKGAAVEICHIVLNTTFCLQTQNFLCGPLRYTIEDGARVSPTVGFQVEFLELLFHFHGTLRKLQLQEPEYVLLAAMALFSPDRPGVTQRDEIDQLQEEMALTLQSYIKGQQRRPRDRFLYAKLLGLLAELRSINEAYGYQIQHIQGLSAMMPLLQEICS
Thyrotropin receptor (Homo sapiens), sequence (P16473 whole entry, looked up): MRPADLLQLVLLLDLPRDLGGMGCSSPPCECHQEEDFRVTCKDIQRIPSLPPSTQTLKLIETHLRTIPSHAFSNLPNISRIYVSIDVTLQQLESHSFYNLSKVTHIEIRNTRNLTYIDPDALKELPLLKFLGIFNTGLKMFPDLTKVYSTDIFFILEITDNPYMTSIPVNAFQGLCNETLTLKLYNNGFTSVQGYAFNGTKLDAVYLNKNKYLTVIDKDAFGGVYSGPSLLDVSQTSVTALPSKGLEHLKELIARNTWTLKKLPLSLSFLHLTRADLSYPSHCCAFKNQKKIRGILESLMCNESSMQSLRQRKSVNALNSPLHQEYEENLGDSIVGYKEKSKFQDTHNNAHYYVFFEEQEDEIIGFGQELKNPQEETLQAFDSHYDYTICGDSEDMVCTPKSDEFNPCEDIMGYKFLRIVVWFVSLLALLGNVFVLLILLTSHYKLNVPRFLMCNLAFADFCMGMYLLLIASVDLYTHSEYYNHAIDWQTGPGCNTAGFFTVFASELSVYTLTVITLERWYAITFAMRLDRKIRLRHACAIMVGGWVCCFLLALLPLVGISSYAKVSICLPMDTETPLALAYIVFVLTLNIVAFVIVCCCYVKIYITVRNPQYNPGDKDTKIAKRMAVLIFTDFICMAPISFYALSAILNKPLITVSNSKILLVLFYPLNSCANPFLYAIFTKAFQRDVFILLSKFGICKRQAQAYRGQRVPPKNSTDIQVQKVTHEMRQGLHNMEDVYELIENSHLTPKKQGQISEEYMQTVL

C#CCOC(=O)/C=C(C)/C=C/CC(C)CCCC(C)C (stereo unspecified)
inactive: Potency [1] | Potency [2] | Potency [3] | Potency [4] | Potency [5] | Potency [6] | Potency [7] | Potency [8] | Potency [9] | Potency [10] | Potency [11] | outcome [12] | outcome [13] | Potency [14] | Potency [15] | Potency [16] | Potency [17] | outcome [18]

CCN(CC)CCOC(=O)C(O)(c1ccccc1)c1ccccc1
inactive: Potency [1] | Potency [2] | Potency [3] | Potency [4] | Potency [5] | Potency [6] | Potency [7] | Potency [8] | Potency [9] | Potency [10] | Potency [11] | outcome [12] | outcome [13] | Potency [14] | Potency [15] | Potency [16] | Potency [17] | outcome [18]

CC[C@@H](CO)NC(=O)[C@@H]1C=C2c3cccc4c3c(cn4C)C[C@H]2N(C)C1
inactive: outcome [19] | Potency [1] | Potency [3] | Potency [4] | Potency [5] | Potency [6] | Potency [7] | Potency [8] | Potency [9] | Potency [11] | outcome [12] | outcome [13] | Potency [14] | Potency [15] | Potency [16] | outcome [18]

CCN1CCCC1CNC(=O)C(O)(c1ccccc1)c1ccccc1 (stereo unspecified)
inactive: Potency [1] | Potency [2] | Potency [3] | Potency [4] | Potency [5] | Potency [6] | Potency [7] | Potency [10] | Potency [11] | outcome [12] | outcome [13] | Potency [14] | Potency [16] | Potency [17] | outcome [18]

CCC(C)C(C)(COC(N)=O)COC(N)=O (stereo unspecified)
inactive: Potency [1] | Potency [2] | Potency [3] | Potency [4] | Potency [5] | Potency [6] | Potency [7] | Potency [8] | Potency [9] | Potency [10] | Potency [11] | outcome [12] | outcome [13] | Potency [14] | Potency [15] | Potency [16] | Potency [17] | outcome [18]

C1CN2CCC1CC2
inactive: Potency [1] | Potency [2] | Potency [3] | Potency [4] | Potency [5] | Potency [6] | Potency [7] | Potency [10] | Potency [11] | outcome [12] | outcome [13] | Potency [14] | Potency [16] | Potency [17] | outcome [18]

CC(=O)OCC1=C(C(=O)O)N2C(=O)[C@@H](N)[C@H]2SC1
inactive: viability change, negative = cytotoxic [1] 3.81% [at 19 µM] | activity change, negative = inhibition [2] 5.1% [at 23.6 µM] | viability change, negative = cytotoxic [3] 12.6% [at 19 µM] | activity change, negative = cytotoxicity [4] 5.22% [at 19 µM] | activity, negative = inhibition [5] 0.319% [at 19 µM] | activation [6] 4.04% [at 19 µM] | viability change, negative = cytotoxic [7] 9.03% [at 19 µM] | activity, negative = inhibition [8] -8.84% [at 19 µM] | activation [9] -2.61% [at 19 µM] | activation [10] 9.8% [at 19 µM] | activity change, negative = cytotoxicity [11] -17.2% [at 15.8 µM] | activation (H2AX phosphorylation) [12] 0.102% [at 31.6 µM] | activity change, negative = cytotoxicity [14] 3.73% [at 31.6 µM] | activity, negative = inhibition [15] 15.1% [at 19 µM] | activity change, negative = cytotoxicity [16] 0.275% [at 15.8 µM] | activity change, negative = cytotoxic [17] 19.8% [at 15.8 µM] | cytotoxicity [18] 1.32% [at 15.8 µM]

CCOC(=O)CCl
inactive: Potency [1] | Potency [2] | Potency [3] | Potency [4] | Potency [5] | Potency [6] | Potency [7] | Potency [10] | Potency [11] | outcome [12] | outcome [13] | Potency [14] | Potency [16] | Potency [17] | outcome [18]

CC[C@@H](CO)NC(=O)[C@@H]1C=C2c3cccc4[nH]cc(c34)C[C@H]2N(C)C1
inactive: outcome [19] | Potency [1] | Potency [3] | Potency [4] | Potency [7] | Potency [8] | Potency [9] | Potency [10] | Potency [11] | outcome [12] | outcome [13] | Potency [14] | Potency [15] | Potency [16] | outcome [18]

COc1ccc(C=O)cc1O
inactive: Potency [1] | Potency [2] | Potency [3] | Potency [4] | Potency [5] | Potency [6] | Potency [7] | Potency [9] | Potency [10] | Potency [11] | outcome [12] | outcome [13] | Potency [14] | Potency [15] | Potency [16] | outcome [18]

[P]#[In]
inactive: Potency [1] | Potency [2] | Potency [3] | Potency [4] | Potency [5] | Potency [6] | Potency [7] | Potency [8] | Potency [9] | Potency [10] | Potency [11] | outcome [12] | outcome [13] | Potency [15] | activity change, positive = activation [20] 3.59% | Potency [16] | Potency [17] | outcome [18]

ClC(Cl)(Cl)Cl
inactive: Potency [1] | Potency [2] | Potency [3] | Potency [4] | Potency [5] | Potency [6] | Potency [7] | Potency [8] | Potency [9] | Potency [10] | Potency [11] | outcome [12] | outcome [13] | Potency [14] | Potency [15] | activity change, positive = activation [20] -3.58% | Potency [16] | Potency [17] | outcome [18]

CS(=O)(=O)c1ccc(C(=O)C2C(=O)CCCC2=O)c(Cl)c1COCC(F)(F)F
inactive: Potency [1] | Potency [2] | Potency [3] | Potency [4] | Potency [5] | Potency [6] | Potency [7] | Potency [8] | Potency [9] | Potency [10] | Potency [11] | outcome [12] | outcome [13] | Potency [14] | Potency [15] | Potency [16] | Potency [17] | outcome [18]

O=C(Cl)CCl
inactive: Potency [1] | Potency [2] | Potency [3] | Potency [4] | Potency [5] | Potency [6] | Potency [7] | Potency [10] | Potency [11] | outcome [12] | outcome [13] | Potency [14] | Potency [16] | Potency [17] | outcome [18]

BrCCc1ccccc1
inactive: Potency [1] | Potency [2] | Potency [3] | Potency [4] | Potency [5] | Potency [6] | Potency [7] | Potency [8] | Potency [9] | Potency [10] | Potency [11] | outcome [12] | outcome [13] | Potency [14] | Potency [15] | Potency [16] | Potency [17] | outcome [18]

From PubChem BioAssay (Tox21)
